In PubChem BioAssay AID463173 (ICCB-Longwood Screening Facility, Harvard Medical School, 2010):
Out of some 52,000 compounds screened, about 4,300 (8.3%) were called active. Rule as the data show it: active = survival mostly below about 52% (no sharp cut-off); inactive = mostly above about 56%. The full list was thinned out, with actives kept by preference.

The compounds below were run on DeltatarO mutant (assay: growth inhibition of S. aureus wild type versus tarO mutant, primary screen, teichoic acid synthesis inhibitors, RN4220, OD600 (AID 463173)). Settings: OD600, 18 h, active compounds read low, screened at 18.75 µg/mL (by protocol).

Compound	survival
Cc1ccc(-c2nnc(Nc3cccc(O)c3)c3ccccc23)cc1S(=O)(=O)N1CCOCC1	78% (inactive)
N#CC1=C(N)OC2=C(CCc3ccccc32)C1c1ccccc1 (stereo not given)	2% (active)
Cn1c(=O)c2c(-c3ccc(Cl)cc3)n(Cc3ccccc3)cc2n(C)c1=O	40% (active)
CCN(c1cc(C)cc(C)c1)S(=O)(=O)c1nnc(NC(=O)c2ccccc2C)s1	49% (inactive)
COc1ccc(OC)c(NC(=O)CSC2=Nc3ccccc3C3=NC(CC(=O)NCc4ccc(F)cc4)C(=O)N23)c1 (stereo not given)	52% (active)
CCOc1ccccc1NC(=O)c1ccc(C(=O)Nc2ccccc2OCC)cc1	83% (inactive)
Oc1c(C(c2ccccc2F)N2CCC3(CC2)OCCO3)sc2nc(-c3ccco3)nn12 (stereo not given)	102% (inactive)
COc1cccc(-n2c(=O)c3c(C)c(C(=O)N(C)C)sc3n(Cc3ccc(F)cc3Cl)c2=O)c1	92% (inactive)
COCCn1ccc2c(OCC(=O)NCc3ccc(F)cc3)cccc2c1=O	92% (inactive)
CC1(C)CC(N=Cc2c(O)[nH]c(=O)[nH]c2=O)CC(C)(C)N1	85% (inactive)
CSc1ncc(C(=O)NCc2cccc(F)c2)c(-c2ccccc2)n1	70% (inactive)
Cc1ccc(Cn2c(C(=O)O)c(CNCc3cccs3)c3ccc(C)cc32)cc1	48% (active)
Cc1ccc(C)c2nc(SCC(=O)OC(C)C)c(C#N)cc12	92% (inactive)
Cc1cc2oc(C(=O)Nc3sc4c(c3C(=O)NCC3CCCO3)CCC4)cc(=O)c2cc1C (stereo not given)	36% (active)
CCc1nnc2c3ccccc3nc(Nc3ccc(F)cc3C)n12	39% (active)
CCN(CC)c1cc(C)nc2nc(-c3ccc(C)cc3)nn12	43% (active)
COC(=O)c1ccc([C@H]2Nc3ccc(S(=O)(=O)Nc4ccc(F)cc4)cc3[C@H]3C=CC[C@H]32)cc1	53% (active)
CCCCN(C)CC(O)Cn1cc(/C=C/C(=O)c2ccc(OCC)cc2)c2ccccc21 (stereo not given)	6% (active)
CNS(=O)(=O)c1cn(CC(=O)Nc2ccc(C)c(N(C)C)c2)cc1S(=O)(=O)NC	83% (inactive)
CC1Cc2ccccc2N1C(=O)CSc1nnc(-c2ccccc2)o1 (stereo not given)	69% (inactive)

Compound	survival
Cc1nn(Cc2ccc(Cl)cc2)c(C)c1NC(=O)c1noc2c1CCc1ccccc1-2	31% (active)
COc1ccc(-c2cc3nc(N)cc(=O)n3[nH]2)cc1	148% (inactive)
COc1cccc(CNC(=O)c2ccc3c(c2)N(Cc2ccc(F)cc2Cl)C(=O)c2ccccc2S3)c1	25% (active)
Cc1ccc2c(=O)cc(C(=O)Nc3sc4c(c3C(=O)NCC3CCCO3)CCCC4)oc2c1 (stereo not given)	71% (inactive)
COc1ccccc1C(=O)Nc1cc2c(cc1N1CCOCC1)n(C)c(=O)n2C	136% (inactive)
COc1cccc(NC(=O)CSCc2cc(=O)c3ccc(C)c(C)c3[nH]2)c1	74% (inactive)
CCOc1ccc(CCNC(=O)c2ccc(Cn3c(=O)c4cccn4c4cccnc43)cc2)cc1	93% (inactive)
COc1ccc(-c2noc(N3CCN(c4ccc(Cl)cc4)CC3)n2)cc1OC	80% (inactive)
Cc1ccc(NC(=O)Cn2c(=O)oc3cc(S(=O)(=O)N4CCCCCC4)ccc32)cc1Cl	93% (inactive)
CCc1ccc(NC(=O)Cn2c(=O)n(-c3ccccc3)c(=O)c3ccc(C(=O)NCc4ccc5c(c4)OCO5)cc32)cc1	112% (inactive)
CCOc1ccc(CCNCc2c(C(=O)O)n(Cc3ccc(C)cc3)c3cc(OC)ccc23)cc1	58% (inactive)
O=C1c2ccccc2C(=O)N1c1ncn[nH]1	94% (inactive)
COc1ccc(CCNC(=O)CSc2cn(CCNC(=O)c3ccccc3F)c3ccccc23)cc1OC	137% (inactive)
COCCNC(=O)CCCn1c(SCC(=O)c2ccc(Br)cc2)nc2c(sc3ccccc32)c1=O	68% (inactive)
CCN(CC)CC(=O)Oc1ccc(NC2=NS(=O)(=O)c3ccccc32)cc1	96% (inactive)
O=C1CSC(=S)N1C1CCS(=O)(=O)C1 (stereo not given)	97% (inactive)
Cc1nc2c(-c3ccccc3)c(C)nn2c(C)c1CCC(=O)NCc1cccc(Cl)c1	109% (inactive)
COc1ccc(S(=O)(=O)N(CC(=O)Nc2cc(C)cc(C)c2)c2ccc(Cl)cc2)cc1	77% (inactive)
CC(C)Oc1ccc(NC(=O)C2COc3ccccc3O2)cc1 (stereo not given)	103% (inactive)
O=C(c1cc2ccccc2oc1=O)N(Cc1ccc(F)cc1)C1CC1	88% (inactive)

Compound	survival
CC(=O)Nc1ccc(S(=O)(=O)NC2=NCN(CCO)CN2)cc1	89% (inactive)
CC(C)Cn1c(=O)c2ccccc2n2c(-c3ccc(Br)cc3)nnc12	94% (inactive)
Cc1ccc(CN(Cc2ccco2)C(=O)COc2cccc(C)c2C)o1	66% (inactive)
O=C(C1CCCN(S(=O)(=O)c2cccc3nsnc23)C1)N1CCN(c2ccccc2)CC1 (stereo not given)	79% (inactive)
O=C(Nc1nc2c(Cl)cccc2s1)c1ccc(S(=O)(=O)N2CCc3ccccc32)cc1	69% (inactive)
COc1ccc(-c2nc(CS(=O)CC(=O)NCc3ccccc3Cl)c(C)o2)cc1OC (stereo not given)	72% (inactive)
COc1cccc(N2CCN(C(=O)CN3CCSc4ccccc43)CC2)c1	83% (inactive)
O=C(Nc1ccc(F)c(F)c1)c1cc(S(=O)(=O)NC2CCCC2)ccc1F	118% (inactive)
COc1ccc(NC(=O)C2=C(C)Nc3ncnn3C2c2ccc(O)cc2)cc1 (stereo not given)	101% (inactive)
COc1cc(C(=O)N(Cc2cccnc2)c2nc3cc(C)c(C)cc3s2)cc(OC)c1OC	49% (inactive)
CC(=O)Nc1nonc1-c1nnc(SCc2ccc(F)cc2Cl)n1C	45% (inactive)
CCOc1ccccc1C1C(C(=O)Nc2ccccc2OC)=C(C)Nc2nc3ccccc3n21 (stereo not given)	59% (active)
COc1ccc(-n2nc(C(=O)Nc3cccc(C(F)(F)F)c3)c3c4ccccc4n(C)c3c2=O)cc1	78% (inactive)
Cc1ccc(C(=O)c2cn(CC(=O)Nc3ccc(C)cc3Cl)c3nc(C)ccc3c2=O)cc1	99% (inactive)
Cc1coc2cc3oc(=O)c(CCC(=O)NCc4ccc(Cl)cc4)c(C)c3cc12	69% (inactive)
Cc1oc(-c2ccc(C(=O)NCCc3ccc(Cl)cc3)cc2)nc1CSc1ccccc1	83% (inactive)
Cc1cc(Nc2ccc(C(C)C)cc2)nc(-n2nc(C)cc2C)n1	90% (inactive)
NNC1=NC2CS(=O)(=O)CC2S1 (stereo not given)	56% (inactive)
Cc1cc(NC(=O)CCNS(=O)(=O)c2cccc3nsnc23)ccc1Br	102% (inactive)
CC(C)CCNC(=O)CN1C(=O)CSc2ccc(S(=O)(=O)N3CCC(C)CC3)cc21	72% (inactive)
